Hsp90 Hop PPI = changes Hsp90-Hop TPR2A binding signal, up or down. Potency, µM (highest dose often 57 µM). AlphaScreen TPR2A-His6 binding biotin-Hsp90 C-terminal peptide. hit rate 0.44% among 71,000; active = well fitted curve in either direction with a large enough effect; inconclusive = small, poorly fitted or top-dose-only effect, or another doubt
Tau fil binding = binds recombinant human tau filaments; Potency, µM (highest dose often 57.1 µM); recombinant tau filaments, thioflavin S fluorescence, 15 h; filaments grown with octadecylsulfate alongside compound; hit rate 2% among 71,000;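 note: actives lower thioflavin S fluorescence by blocking filaments or displacing dye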
Target sequence (P10636 whole entry, looked up): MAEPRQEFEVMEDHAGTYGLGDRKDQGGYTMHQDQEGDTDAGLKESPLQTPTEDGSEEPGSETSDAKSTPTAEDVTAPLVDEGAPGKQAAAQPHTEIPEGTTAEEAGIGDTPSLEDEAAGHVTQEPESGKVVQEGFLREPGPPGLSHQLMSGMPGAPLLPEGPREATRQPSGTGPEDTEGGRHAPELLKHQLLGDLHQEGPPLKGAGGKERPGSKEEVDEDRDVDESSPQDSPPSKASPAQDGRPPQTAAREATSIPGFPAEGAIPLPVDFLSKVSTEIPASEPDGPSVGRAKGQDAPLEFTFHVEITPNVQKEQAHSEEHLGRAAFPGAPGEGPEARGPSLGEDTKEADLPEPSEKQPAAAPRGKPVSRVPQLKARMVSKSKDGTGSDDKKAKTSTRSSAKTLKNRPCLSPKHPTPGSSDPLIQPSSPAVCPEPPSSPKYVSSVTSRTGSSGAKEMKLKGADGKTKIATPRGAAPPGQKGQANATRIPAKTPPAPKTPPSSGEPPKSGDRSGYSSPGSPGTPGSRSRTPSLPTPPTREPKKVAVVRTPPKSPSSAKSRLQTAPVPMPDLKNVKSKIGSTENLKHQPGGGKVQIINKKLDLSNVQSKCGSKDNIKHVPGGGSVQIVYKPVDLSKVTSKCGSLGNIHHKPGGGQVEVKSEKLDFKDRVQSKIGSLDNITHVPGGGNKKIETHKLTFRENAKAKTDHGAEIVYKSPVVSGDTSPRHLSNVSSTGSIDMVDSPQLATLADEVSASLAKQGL
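Read-out: ThS fluorescence, 450 nm excitation/510 nm emission; lower signal marks blocked filament formation or displaced dye. Tau at 1 uM with 30 uM ODS, 10 uM ThS, 5 mM DTT, 100 mM NaCl, 10 mM HEPES pH 7.4; 15 h, 37 C.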
Ub-GFP proteasome = proteasome inhibitors stabilizing ubiquitin-GFP reporter. Ubiquitin-GFP reporter cells, proteasome inhibition, GFP fluorescence; response scale: untreated = 0%, 10 µM MG-132 = 100%. Potency, µM (highest dose often 45.9 µM), usual class: activators. 67,000 tested, under 10 active; active = well fitted activation curve with a large enough effect, not every such curve was filed as active; inconclusive = small, poorly fitted or top-dose-only effect, or another doubt; inactive = no such curve, though single readings can be large or run the other way
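U2OS Ub(G76V)-GFP reporter; O/N plating, 0.5% FBS; cpd 46 uM–2.9 nM, 4 h, 37 °C; GFP+ cell count, 488/515 nm; norm. to basal vs 10 uM MG-132; CRC fit.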
Epigenetic mod = epigenetic GFP locus derepression in mouse cells. mouse C127i GFP locus derepression, cytometry, 30 h. Potency, µM (doses to about 46.1 µM). hit rate 0.09% among 68,000. AID 597
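Locus derepression in mouse mammary C127i cells whose integrated CMV-GFP reporter is normally silent; GFP expression after 30 h compound treatment was quantified by counting fluorescent cells.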
HBB splice mod = alters splicing of the hemoglobin beta chain; HBB splicing reporter cell assay, activation; EGFP reporter with mutant IVS2-654 intron; response scale: normalised to 500 nM splice-correcting PNA; hit rate 0.06% among 65,000; AID 925; Potency, µM (series often up to 46.1 µM), most hits filed as activators
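HeLa cells stably expressing EGFP interrupted by mutant beta-globin intron 2 (IVS2-654), 500/well in 2% FCS. Treated with compound for 2 days at 37C. Splicing correction scored as total well GFP intensity (488 nm excitation, 500-520 nm emission); 500 nM antisense PNA served as control.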
ERK AVP inh = blocks ERK signaling stimulated by vasopressin; HEK293-V1b, vasopressin-stimulated pERK AlphaScreen; Potency, µM (doses to about 57.5 µM), hits mostly inhibitors; hit rate 0.99% among 72,000; note: nearly all actives have a fitted effect of over 55% in size
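Phosphorylated ERK1/2 detected via AlphaScreen bead proximity in lysates of V1b-expressing HEK293 cells given 25 nM vasopressin for 5 min after 30 min compound exposure (37 °C). AC50 from Hill equation; basal DMSO 0%, vasopressin 100%.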
Each line names hits and unclear results; the compound was inactive in the other large screens. Rows were chosen to be rich in hits. Some 3% of all compounds tested hit in one or more screens of this group. Unless noted, calls come from the whole dose curve; as a rule, active = well fitted curve in the direction sought with a large enough effect; inconclusive = small, poorly fitted or top-dose-only effect, or another doubt; inactive = no such curve, though single readings can be large; an effect the other way counts as inactive or inconclusive.

Cc1nnc(SCC2=C(C(=O)O)N3C(=O)[C@@H](NC(=O)Cn4cnnn4)[C@@H]3SC2)s1	none
Nc1ccn([C@H]2CC[C@@H](CO)O2)c(=O)n1	ERK AVP inh 25µM (no result: Ub-GFP proteasome, Epigenetic mod)
CCCCc1cc(=O)oc2cc(C)c(CN3CCCC3)c(O)c12	Tau fil binding 20µM
N#C/C(=C\c1ccc(O)c(O)c1)C(=O)NCCc1ccccc1	Hsp90 Hop PPI inconclusive, ERK AVP inh inconclusive
Cc1ccc(C(=O)CSc2nnc(CNc3nc(-c4ccccc4)cs3)n2C)cc1	ERK AVP inh 13µM
O=C(O)C[n+]1ccccc1	none
NCCC[C@@](N)(C(=O)O)C(F)F	none
Nc1nnc(N2CCc3ccccc32)s1	ERK AVP inh 16µM (no result: Epigenetic mod)
Cc1ccc(NC(=O)CSCC(N)=O)cc1C	Hsp90 Hop PPI inconclusive, Tau fil binding 3.2µM, Epigenetic mod 16µM
O=C(Cc1cc(=O)[nH]c(=O)[nH]1)N1CCC(Cc2ccccc2)CC1	Tau fil binding 25µM (no result: Epigenetic mod, ERK AVP inh)
Cc1cccc(N2CCN(CC(=O)NCC3CCCCC3)CC2)c1C	ERK AVP inh 25µM
Cc1nc(N)sc1-c1csc(Nc2ccccn2)n1	Tau fil binding 25µM
O=C(Cn1c(-c2ccccc2)noc1=O)Nc1ccc(S(=O)(=O)N2CCOCC2)cc1	none
CC(=O)c1c(C)nc2cc(Cl)ccc2c1N	none
COc1cccc(Nc2ncc3nc(-c4ccc(Cl)cc4)c(=O)n(CCC#N)c3n2)c1	Ub-GFP proteasome inconclusive, HBB splice mod 10µM
COc1ccc(-c2ncc3ccccn23)cc1	Tau fil binding 20µM
Cc1oc(-c2cc(Cl)ccc2Cl)cc1-c1nn2c(C)nnc2s1	none
Cn1cccc1C(=O)N1CCC2(CC1)CCN(c1cccc(-c3ccccc3)c1)CC2	Hsp90 Hop PPI inconclusive, ERK AVP inh inconclusive
COc1ccc(-c2coc3cc(O[C@@H]4O[C@@H](CO)[C@@H](O)[C@@H](O)[C@H]4O)cc(O)c3c2=O)cc1	Tau fil binding inconclusive (no result: HBB splice mod, ERK AVP inh)
OC1(C(O)(c2ccc(-c3ccccc3)cc2)c2ccc(-c3ccccc3)cc2)CCCCC1	none
C=CS(=O)(=O)c1ccc(Oc2ccc(S(=O)(=O)C=C)cc2)cc1	ERK AVP inh 2.51µM (no result: HBB splice mod)
COc1ccc2nc(Nc3ccc4c(c3)OCO4)sc2c1	Hsp90 Hop PPI inconclusive, Tau fil binding 13µM
Cc1ccc(-c2nnc(N3CCN(C(=O)CN4C(=O)c5ccccc5C4=O)CC3)c3ccccc23)cc1	none
COc1ccc(Nc2nc3ccccc3nc2C)cc1	Tau fil binding 20µM
Cc1ccc(O)c(-c2cc3ccccc3[nH]2)c1	Tau fil binding 2.51µM
O=C(CCc1ccccc1)Nc1ccc(N2CCOCC2)cc1	Tau fil binding 16µM
C=CCOC(=O)c1sc(N2C(=O)c3oc4ccccc4c(=O)c3C2c2ccco2)nc1C (stereo unspecified)	Tau fil binding 10µM
N[C@H](Cc1ccc(O)c(I)c1)C(=O)O	none (no result: ERK AVP inh)
NC(N)=N[C@H](CC(=O)O)c1ccccc1	none
Cc1cc(N2CCN(C(=O)c3ccco3)CC2)n2nc(-c3cccc(Cl)c3)cc2n1	ERK AVP inh 25.1µM
O=C1C(C=NCCCn2ccnc2)=C(O)c2ccccc21	Hsp90 Hop PPI 3.2µM
O=C(OCc1nc2ccccc2s1)c1cccs1	none
COc1cccc(NC(=O)c2cccs2)c1	none
Cc1cc2nn(-c3cccc4ccccc34)nc2cc1N	Tau fil binding 7.94µM
CC(C)CCC[C@@H](C)[C@@H]1CC[C@@H]2[C@H]3CC[C@H]4C[C@@H](N)CC[C@@]4(C)[C@@H]3CC[C@]21C	none

Source: PubChem
